In all, about 25,000 sequences were measured (“ln(normalized median fluorescence intensity)”: median about 9.7, highest 2% from about 11 on). This excerpt belongs to a sample that is enriched for the highest values.

The test system of this assay is PfAP2-HC AP2 domain (GST-tagged). As to the kind of experiment: gcPBM binding intensity (ln(normalized median fluorescence intensity)); higher = stronger DNA binding. In a few lines: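 GST-fused DNA-binding domains of P. falciparum, expressed in E. coli, were applied at about 25 μg on average for 1 h to an Agilent 4 × 180k array of primer-extended double-stranded 36-bp intergenic genomic probes and negative controls. Binding intensity is the highest Masliner-normalised natural-log median intensity across replicate spots of either probe orientation, measured with Alexa488 anti-GST antibody and a 488 nm scan.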
Turning to “TGTACATATATATAATATATATATCATCATATTTTC [CACACA_negctrl_site1750]”, the “gcPBM binding intensity (ln)” value was determined as 9.69.

For the sequence TATATATTTTTATGTGTGCACTGTTTCATAAAAGAA, the “gcPBM binding intensity (ln)” value is 9.61. Regarding “AATAGTCGGGTGCATACACACCTTAAATATAATATA [CACACA_site8271]”, the “gcPBM binding intensity (ln)” value worked out at 9.57. As for “ACACATAAATGTATATATATATAAATATATGTATGT [CACACA_negctrl_site1532]”, the “gcPBM binding intensity (ln)” value turned out to be 9.82.

For the sequence “GTAATACACAGACACACACACATACACATATTTATA [CACACA_site7313]”, the “gcPBM binding intensity (ln)” value amounted to 10.5. “AATATATAAATATATACACACAAAAACATATATATA [CACACA_site1318]”: the “gcPBM binding intensity (ln)” value was 9.99.

For the sequence “AAATAACACATATATACACACATATAAATATAATAT [CACACA_site2692]”, the “gcPBM binding intensity (ln)” value worked out at 10.3. In the case of “TTCCACATTTTACAGACACACACAATTTATATTACG [CACACA_site8572]” it was 10.1; in that of “ATTATATATATTTATGCACACAAAATATATTATATA [CACACA_site9244]”, 9.64. In the case of “ATTTTAATATAAAATACACACTACTATTATAAATAT [CACACA_site4917]” it was 9.64.

Turning to “GATACAAAATGGGGAACACACACATATATATATATA [CACACA_site9278]”, the “gcPBM binding intensity (ln)” value amounted to 10.8. On to “AAAAAGGATAAACACACACACACACCGATATATATA [CACACA_site8206]”, for which the “gcPBM binding intensity (ln)” value worked out at 11. In the case of “ATATATATTTAAACTACACACGCATATCTTAGAAAT [CACACA_site8348]” it was 10.1; in that of “ATTAAAATATAAGTCACACATATATATATATATATA [CACACA_site6145]”, 9.51; in that of “AAGGTAAACAGACACACACACATACAAAAAAAAAAA [CACACA_site3768]”, 10.8. In the case of “CAATATATTTGATTTACACACTTACAATGTATATAA [CACACA_site2994]” it was 9.55. Take “AGCACACGCAGACACACACACACACGCACACGCACA [CACACA_site6306]”: the “gcPBM binding intensity (ln)” value came to 11.6. Next, “TAAACAGACATATAAACACACATACATACATACATA [CACACA_site7215]”: 10.2; “TACATACAGATATATACACACATATATAATATATAT [CACACA_site4376]”: 10. Next, “AAAAATAAAATATATACATGCATATACATATTATAT [TGCATGCA_site668]”: 9.65. Next, “AAAAAATTAACCGTAACACACACACCGATATATATA [CACACA_site9312]”: 10.5; “CATATATAAAAAAACACACACATATTTATATTTATA [CACACA_site6682]”: 10.3; “AAACAAAAAATTTAAAGTACAAAAATTATGATTGTT [XGTACX_site465]”: 9.62. Turning to “TAAAATTATGTAATAACACACATATACAATACATAT [CACACA_site1236]”, the “gcPBM binding intensity (ln)” value amounted to 9.94. Next, “AAAAATAAATAAGACACACACAAAAAAAAAAAAAAA [CACACA_site1432]”: 9.87. Regarding “TATATATATATATGTAGTACTCAATATTGTAGATTA [XGTACX_site3856]”, the “gcPBM binding intensity (ln)” value was 9.64. Next, “AAACCGTGGGAGCACACACACACACCGACACATATA [CACACA_site4338]”: 10.4. Next, “TATATATATATAGACACACACACACCCATATATATA [CACACA_site4117]”: 10.9. In the case of “GTTATAGAAGCATTCACACACACACCCACATACACA [CACACA_site1465]” it was 11.2; in that of “TTATATGTATATATAGTGCAGAACAAAAGATTATAT [GTGCAC_site9599]”, 9.7; in that of “ATGTAACATAGGAAATGTACATATAAATATAATTTA [XGTACX_site6452]”, 9.77. Take “AAAAACCATTCGCACACACACATAATCTATAATATA [CACACA_site6782]”: the “gcPBM binding intensity (ln)” value was 11.1.

Take “AAATTCCACCAACACACACACATATAAATAAATAAA [CACACA_site1233]”: the “gcPBM binding intensity (ln)” value was 11.

Consider “TTGTGATTATATAATCGTACATAATTTTAATCACAC [XGTACX_site398]”, for which the “gcPBM binding intensity (ln)” value stood at 9.58. Turning to “GTCATATATAATTGTTGTACATTTTTATAATTATGT [XGTACX_site8091]”, the “gcPBM binding intensity (ln)” value came out at 9.83. In the case of “AAAAAAAAAAAAATGTGTACATACATATATTTATAT [XGTACX_site3076]” it was 9.74; in that of “TATATGTTTGAATATACACACAACATATTTATATAT [CACACA_site7832]”, 9.74. On to “TACATACACGGACACACACACATATATATATATATA [CACACA_site5883]”, for which the “gcPBM binding intensity (ln)” value was 10.7. In the case of “AGGGTTACAAGAGGAACACACAAAAAAATAAATAAA [CACACA_site1436]” it was 10; in that of “AATAAATATAAATACACACCCATATAAATATAAATA [CACACA_site7264]”, 10.1; in that of “TAATATATTTATAAGTGTACACATTATATAAATCCC [XGTACX_site8875]”, 9.64. Next, “TATCCATATTTGTTCACACACACACCCATTTATATA [CACACA_site3571]”: 11; “TAAATAAATAAAAAAACACACATATATATATATATA [CACACA_site4029]”: 10; “CAATGTTGTACATACACACACACAAAAAAAAAATAA [CACACA_site2407]”: 11.4. Next, “CACATATATACACATACACACACACCCATACACCCA [CACACA_site8505]”: 11. Turning to “GTATCAAAAGAATACACACACACATACCTATAAATA [CACACA_site7737]”, the “gcPBM binding intensity (ln)” value is 10.8. Next, “AACACCCAAAAACACACACACATACATACATACATA [CACACA_site4411]”: 10.3; “TATTCCCCCAAACACACACACACACCCACATACCAC [CACACA_site2304]”: 10.7. “AATATATACATATATACACACACATATATATATATA [CACACA_site8907]”: the “gcPBM binding intensity (ln)” value was determined as 10.2. Next, “AAAAAAAAAAAAAACACACACATACACCCAAAAATG [CACACA_site4223]”: 10.3.

In the case of “CGCGCACCCAGACACACACACACACCGATATATATA [CACACA_site8687]”, the “gcPBM binding intensity (ln)” value was 10.9. Next, “CATACACGCGGACACACACACACACGCATATATAAC [CACACA_site6427]”: 11.2; “AAAAAAAACAGACACACACACATTCAATATAAAACA [CACACA_site41]”: 11.3. As for “CAGTTTAATTTACATAGTACATAATATTTTAATTTT [XGTACX_site1793]”, the “gcPBM binding intensity (ln)” value is 9.65. Next, “TCAAAAATAAAGATCACACATATATATATATATATA [CACACA_site4381]”: 9.73; “AAAAAAAAAAAATTCACACACATATAAAAAATTAAG [CACACA_site728]”: 10.
